ChEMBL document CHEMBL3988442, “University of Dundee, Small-Polar-MMV Screening Library” (2021)
Among all 48,000 compounds or so, about 13,000 (27%) showed an effect of 50% or more. Some of the results follow.

These molecules were tested on Wolbachia pipientis (assay: Anti-Wolbachia Cell-Based Screen). Conditions: 5 µM.
Assay type: functional
Set-up: scale not given: in the data most compounds retested in dose-response had high values

| SMILES | Percent Effect |
| --- | --- |
| Cn1nc(C(=O)N2CCOCC2)c2c1CN(CC1CCC1)C2 | 98% |
| COc1ccc(C)cc1C(C)NS(=O)(=O)c1ccc2c(c1)CCC(=O)N2 (stereo not given) | -0.1201% |
| CCn1ncc(Br)c1CN(C)S(=O)(=O)c1ccc(C)cc1 | 6.609% |
| CC1CCCN(C(=O)c2cn(-c3ccc(C(F)(F)F)cn3)nn2)C1 (stereo not given) | -4.176% |
| Cc1cc(C)c(CNC(=O)N2CCCC2c2ccc(F)cc2)c(=O)[nH]1 (stereo not given) | 86.68% |
| CN(Cc1cnn(C)c1)Cc1nc(CCc2ccccc2)no1 | 8.219% |
| Cn1cc(CN2CCC[C@]3(C(=O)O)CN(c4cnccn4)CC[C@@H]23)cn1 | -2.616% |
| CN1CCN(c2cccc(NC(=O)NCc3csc(N(C)C)n3)c2)C1=O | -9.852% |
| O=C(c1ccc(Cl)cc1)N1CCC(N2CCCOC2=O)CC1 | 100% |
| Cn1cc(CN2CCCC3(CCN(c4nncs4)C3)C2)cn1.O=C(O)C(F)(F)F (stereo not given) | -2.653% |
| COCCNC(=O)Nc1ccc(C(=O)N2CCSCC2)cc1C | -68.32% |
| O=C1CCNc2cc3c(cc2CN1Cc1ccco1)OCO3 | 103.2% |
| Cc1cc(C)c2nc(C)cc(C(=O)NC(C)c3nnn[nH]3)c2c1 (stereo not given) | 1.105% |
| CN1CCCC(CNS(=O)(=O)N2CCc3ccccc3C2)C1 (stereo not given) | 2.763% |
| O=C(NC1CC1)c1nc(Cn2c(C(F)F)nc3ccccc32)no1 | 97.34% |
| Cn1ccnc1SCCNc1nccc(C(F)(F)F)n1 | -12.11% |
| Cc1ccoc1C(=O)N1C[C@@H]2[C@@H](C1)OCC(=O)N2Cc1cccnc1.O=C(O)C(F)(F)F | 8.295% |
| CCc1noc(CCCC(=O)Nc2cc(C(F)(F)F)c[nH]c2=O)n1 | 7.764% |
| NC(=O)c1cccc(C2CCN(c3ncccn3)CC2)n1 | 105.7% |
| CNC(=O)[C@@H]1CN(C(=O)CCOC)C[C@H]1c1ccnc(N2CCCC2)n1.Cl | 97.41% |
| COc1ccc(C(=O)NC2CC2)c(OC)c1 | 17.15% |
| COCC(=O)N1CCCC1c1nccnc1Nc1nc(C)cs1 (stereo not given) | 111.3% |

| SMILES | Percent Effect |
| --- | --- |
| Cc1nc(C)n(C2CCCN(C(=O)CCCNc3ncccn3)C2)n1 (stereo not given) | 110% |
| COc1ccc(C)cc1-n1cnnc1CC1CCNCC1 | 5.267% |
| Cc1ncsc1CCC(=O)NC1CCN(Cc2cccs2)CC1 | 5.127% |
| COCC(c1cccc(C(F)(F)F)c1)N(C)C(=O)c1ccncc1 (stereo not given) | -9.987% |
| COc1ccccc1CCC(=O)N1C[C@H](c2ccccc2)[C@@H](N)C1 | -7.051% |
| Cc1cc(=O)n(CC(=O)NCC2CCCO2)c(-c2ccc(F)cc2)n1 (stereo not given) | 12.17% |
| CC(C)C[C@H](Nc1nc(C2CCCC2)nc2c1cnn2C)C(N)=O | 1.529% |
| CC(C)n1ccc(=O)nc1SC1CCN(c2ccccc2F)C1=O (stereo not given) | -4.763% |
| O=C1CCN(C(=O)CCc2cc(Br)cs2)CCN1 | -5.326% |
| O=C(c1cnccn1)N1CC(S(=O)(=O)c2ccc(Cl)cc2)C1 | 115.9% |
| CC(Cn1cccn1)C(=O)N1CCC(NS(C)(=O)=O)CC1 (stereo not given) | -5.413% |
| CC1CCCCN1C(=O)c1n[nH]c(=O)c2ccccc12 (stereo not given) | 115.2% |
| Cc1cc(NC(=O)N2CCC[C@@H]2CO)nn1-c1ccccc1Cl | -2.328% |
| CCCOCCOC(=O)c1ccc2c(c1)[nH]c(=O)n2C | -3.927% |
| O=C(NCCNc1cnccn1)N1CC=C(c2ccc(O)cc2)CC1 | -14.06% |
| Clc1ccc(OCCCN2CCOC(Cn3cncn3)C2)cc1 (stereo not given) | 88.34% |
| CCOCCNC(=O)c1ccn(S(=O)(=O)c2ccc(C)cc2)c1 | -5.067% |
| CCC(O)CN1CCN(C(=O)c2sccc2C(C)C)CC1 (stereo not given) | 113.4% |
| CN(C)C(=O)C1CCC2(CCN(C(=O)Nc3ccccc3)CC2)O1 (stereo not given) | 111.7% |
| Cc1nc(CN(C)Cc2nc(-c3ccncc3)no2)co1 | -11.37% |
| CCN1CCN(C[C@H]2CC[C@@H](Cc3ccc4c(c3)OCO4)O2)CC1 | 15.13% |
| OCc1nnc2n1CCN(c1cnccn1)C2 | 108% |

| SMILES | Percent Effect |
| --- | --- |
| CCn1cc(S(=O)(=O)Nc2nc3c(s2)CC(C)CC3)cn1 (stereo not given) | 98.13% |
| Cc1noc(C)c1C1CCCN1CCC(=O)N1CCc2ccccc2C1 (stereo not given) | -8.027% |
| Cc1cc(C)n2nc(CC(=O)N[C@H]3C[C@H]4CN(C)CCN4C3)nc2n1 | -5.28% |
| COc1cc(Cl)c(NC(=O)NCCn2cccc2)cc1OC | -6.144% |
| Cc1ccc(CNC(=O)CCN2CCOC(C(F)(F)F)C2)cc1 (stereo not given) | -2.283% |
| CCc1ncc(C(=O)N2CCCC(c3nccn3CCOC)C2)cn1 (stereo not given) | -9.089% |
| COc1cc(/C=C/c2ncc(C(=O)O)s2)cc(Cl)c1OC | 96.03% |
| OCCOc1ccc(NCc2cccc3[nH]ccc23)cn1 | 0.765% |
| CC(C)c1cc(CN2CCC(N)CC2)no1 | 118.3% |
| CN(C)S(=O)(=O)N1C[C@@H](Oc2ccccn2)[C@H]2OCCC[C@H]21.O=C(O)C(F)(F)F | -0.1257% |
| CC1CNC(=O)CCN1Cc1cc(O)c2cccc(F)c2n1 (stereo not given) | -25.66% |
| CC(NCC1CCN(CCO)CC1)c1ccc(OC(F)(F)F)cc1 (stereo not given) | 5.514% |
| C[C@H](NC(=O)c1cccc(CCC(C)(C)O)c1)C(N)=O | -11.41% |
| CN(C)C(=O)C1CCC2(CCN(C(=O)Nc3ccc(F)cc3)CC2)O1 (stereo not given) | 104.3% |
| Cc1nc(CN(C)C(=O)Nc2cnn(CC3CCCO3)c2)cs1 (stereo not given) | -5.003% |
| Cc1n[nH]cc1CNCC(O)c1ccc(F)c(F)c1.Cl (stereo not given) | -9.621% |
| CN(Cc1ncnn1C)C(=O)Nc1ccc(OC(F)F)cc1 | -14.3% |
| COC(=O)c1cccc(NS(=O)(=O)c2cnc(NC(C)=O)s2)c1 | 20.99% |
| O=C(NCC1(CO)CC1)c1ccccc1Br | -13.86% |
| CCOC(=O)C1CCN(Cc2c(O)ccc3oc4c(c23)CCCC4)CC1 | 10.57% |
| Cc1cccc(C(=O)N(C)CC(=O)N2CCCC2)c1C | 11.26% |
